Data from PMC3218832.

Key:
Test in all cases: protein binding microarray; high values mean tight binding
Details in all cases: dsDNA, one strand shown
[1] = molecular target: RELARELA (p65 homodimer) (Homo sapiens, UniProt Q04206 1-307)
[2] = molecular target: p50p50 homodimer (Homo sapiens, UniProt P19838 7-356)
[3] = molecular target: T1, p52p52 homodimer (Homo sapiens, UniProt Q00653 4-332)
T1 sequence: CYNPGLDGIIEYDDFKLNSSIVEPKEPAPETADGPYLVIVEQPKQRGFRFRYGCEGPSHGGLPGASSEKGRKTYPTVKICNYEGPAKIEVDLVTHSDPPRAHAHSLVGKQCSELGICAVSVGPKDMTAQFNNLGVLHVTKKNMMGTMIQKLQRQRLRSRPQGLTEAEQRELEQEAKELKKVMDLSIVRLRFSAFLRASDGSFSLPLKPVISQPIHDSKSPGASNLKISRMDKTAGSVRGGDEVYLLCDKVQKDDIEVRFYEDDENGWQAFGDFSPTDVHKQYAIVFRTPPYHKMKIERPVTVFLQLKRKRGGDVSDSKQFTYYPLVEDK

[4] = molecular target: RELA (p65) subunit of heterodimer;p50 subunit (Homo sapiens;Homo sapiens, UniProt Q04206;P19838 1-307;7-356)
[5] = molecular target: RELA (p65) subunit of heterodimer;p52 subunit (Homo sapiens;Homo sapiens, UniProt Q04206;Q00653 1-307;4-332)
[6] = molecular target: RELB subunit;p50 subunit (Homo sapiens;Homo sapiens, UniProt Q01201;P19838 120-401;7-356)
[7] = molecular target: T2, RELB subunit;p52 subunit (Homo sapiens;Homo sapiens, UniProt Q01201;Q00653 120-401;4-332)
T2 sequence 1: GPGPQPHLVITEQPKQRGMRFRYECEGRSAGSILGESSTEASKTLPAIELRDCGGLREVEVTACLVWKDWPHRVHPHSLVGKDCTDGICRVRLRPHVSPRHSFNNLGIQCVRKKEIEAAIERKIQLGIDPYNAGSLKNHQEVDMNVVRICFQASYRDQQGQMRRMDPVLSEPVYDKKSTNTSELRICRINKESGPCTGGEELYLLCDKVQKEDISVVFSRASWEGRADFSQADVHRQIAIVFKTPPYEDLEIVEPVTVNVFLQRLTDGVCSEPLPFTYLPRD
T2 sequence 2: T1 sequence

[8] = molecular target: C-Rel subunit;p50 subunit (Homo sapiens;Homo sapiens, UniProt Q04864;P19838 1-285;7-356)
[9] = molecular target: T3, C-Rel subunit;p52 subunit (Homo sapiens;Homo sapiens, UniProt Q04864;Q00653 1-285;4-332)
T3 sequence 1: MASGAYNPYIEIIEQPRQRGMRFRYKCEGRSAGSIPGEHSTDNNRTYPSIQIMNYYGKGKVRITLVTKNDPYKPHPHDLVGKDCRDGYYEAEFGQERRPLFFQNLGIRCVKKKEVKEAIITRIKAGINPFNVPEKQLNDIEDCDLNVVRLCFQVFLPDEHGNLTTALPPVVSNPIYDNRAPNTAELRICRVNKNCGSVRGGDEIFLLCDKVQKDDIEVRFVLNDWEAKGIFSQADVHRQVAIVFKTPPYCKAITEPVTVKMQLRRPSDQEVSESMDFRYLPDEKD
T3 sequence 2: T1 sequence

Chain of p50p50 homodimer (P19838 7-356): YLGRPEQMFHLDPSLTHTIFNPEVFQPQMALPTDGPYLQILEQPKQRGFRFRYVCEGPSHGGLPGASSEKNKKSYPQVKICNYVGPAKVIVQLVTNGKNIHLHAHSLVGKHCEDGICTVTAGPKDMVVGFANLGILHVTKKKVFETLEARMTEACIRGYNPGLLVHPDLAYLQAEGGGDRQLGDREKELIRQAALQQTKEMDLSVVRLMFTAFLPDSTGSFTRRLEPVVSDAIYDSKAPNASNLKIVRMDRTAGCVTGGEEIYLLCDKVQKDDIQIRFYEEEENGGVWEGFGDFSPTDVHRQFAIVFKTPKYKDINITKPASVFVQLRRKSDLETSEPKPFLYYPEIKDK
Chain of RELA (p65) subunit of heterodimer;p50 subunit (Q04206 1-307, chain 1 of 2): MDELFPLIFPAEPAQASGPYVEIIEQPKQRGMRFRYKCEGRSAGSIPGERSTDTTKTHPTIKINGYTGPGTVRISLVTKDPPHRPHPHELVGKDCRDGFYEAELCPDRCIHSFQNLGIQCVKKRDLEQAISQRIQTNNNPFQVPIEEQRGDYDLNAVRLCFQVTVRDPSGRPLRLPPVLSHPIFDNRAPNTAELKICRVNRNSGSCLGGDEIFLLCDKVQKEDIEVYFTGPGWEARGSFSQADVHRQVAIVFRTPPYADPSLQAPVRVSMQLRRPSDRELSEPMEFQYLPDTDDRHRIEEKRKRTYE
Chain of RELA (p65) subunit of heterodimer;p50 subunit (P19838 7-356, chain 2 of 2): as the sequence (P19838 7-356) above
Chain of RELARELA (p65 homodimer) (Q04206 1-307): as the sequence (Q04206 1-307, chain 1 of 2) above

| Sequence | binding signal [1] | binding signal [2] | binding signal [3] | binding signal [4] | binding signal [5] | binding signal [6] | binding signal [7] | binding signal [8] | binding signal [9] |
| --- | --- | --- | --- | --- | --- | --- | --- | --- | --- |
| AAAAGCACCCC | -0.281 z-score | 0.833 z-score | 0.946 z-score | 0.86 z-score | 1.12 z-score | 0.711 z-score | 0.952 z-score | 0.423 z-score | 0.69 z-score |
| CAGAAGATCCT | -1.03 z-score | -2.16 z-score | -0.765 z-score | -1.33 z-score | -1.13 z-score | -1.3 z-score | -1.12 z-score | -1.5 z-score | -1.07 z-score |
| AAAAACCTCCC | 0.0581 z-score | 0.2 z-score | -0.135 z-score | 0.166 z-score | -0.13 z-score | 0.0831 z-score | 0.117 z-score | 0.28 z-score | 0.0846 z-score |
| GGGGTCATCCT | -0.528 z-score | -0.376 z-score | -0.115 z-score | -0.626 z-score | -0.394 z-score | -0.425 z-score | -0.362 z-score | -0.494 z-score | -0.0992 z-score |
| CGAGGCTTCCT | -0.994 z-score | -2.47 z-score | -0.827 z-score | -1.09 z-score | -1.19 z-score | -1.31 z-score | -1.05 z-score | -1.49 z-score | -1.05 z-score |
| GGATAGACCCC | -0.296 z-score | -0.324 z-score | -0.227 z-score | -0.111 z-score | -0.128 z-score | -0.398 z-score | 0.071 z-score | -0.41 z-score | -0.251 z-score |
| AAGAATCCCCC | 1.26 z-score | 1.57 z-score | 2.41 z-score | 2.44 z-score | 2.16 z-score | 2.64 z-score | 2.41 z-score | 1.79 z-score | 1.99 z-score |
| CAATTGCTCCC | -0.396 z-score | -0.852 z-score | -0.46 z-score | -0.685 z-score | -0.589 z-score | -0.487 z-score | -0.531 z-score | -0.849 z-score | -0.604 z-score |
| AAATTTTTCCC | 3.12 z-score | 1.2 z-score | 1.17 z-score | 1.78 z-score | 1.37 z-score | 1.03 z-score | 1.38 z-score | 1.97 z-score | 1.31 z-score |
| GGGTAGTTCCT | 0.746 z-score | 0.495 z-score | 0.541 z-score | 0.394 z-score | 0.345 z-score | -0.0983 z-score | 0.0547 z-score | 0.249 z-score | 0.583 z-score |
| AGAAGGCCCCT | -0.756 z-score | 0.412 z-score | 0.0419 z-score | 0.306 z-score | 0.149 z-score | 0.0369 z-score | 0.0992 z-score | -0.139 z-score | 0.0154 z-score |
| AAAAGGTCCCC | 0.121 z-score | 0.934 z-score | 0.86 z-score | 0.799 z-score | 0.753 z-score | 1.08 z-score | 0.995 z-score | 0.454 z-score | 0.594 z-score |
| CGATAAGCCCC | -0.417 z-score | 0.756 z-score | 0.22 z-score | 0.383 z-score | 0.238 z-score | 0.334 z-score | 0.409 z-score | 0.25 z-score | 0.31 z-score |
| CAAATAATCCT | -0.308 z-score | -0.88 z-score | -0.501 z-score | -0.911 z-score | -0.746 z-score | -0.974 z-score | -0.846 z-score | -1.09 z-score | -0.674 z-score |
| CGGTATCCCCC | 0.855 z-score | 1.13 z-score | 2.07 z-score | 1.69 z-score | 1.56 z-score | 1.33 z-score | 1.65 z-score | 1.23 z-score | 1.71 z-score |
